Assay [1] addresses Glucocorticoid receptor (Homo sapiens) (UniProt P04150). Put plainly: GR-EFC Redistribution (AID 451). Further: potency means the concentration at half of the fitted maximal effect. The note with it: CHO-K1 GR-EFC translocation, beta-gal luminescence, 2 h. The method in brief:
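CHO-K1 cells stably expressing nuclear-localized β-gal enzyme acceptor and GR fused C-terminally to the enzyme donor fragment; ligand-driven nuclear translocation restores β-gal by complementation. Compounds titrated up to 46 uM final, 2 h at 37 °C; luminescence read.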

For assay [2], the target named is Mitogen-activated protein kinase 10 (Mus musculus) (UniProt Q61831). Nature of the assay: JNK3 AlphaScreen Assay (AID 530; active means well fitted curve in either direction with a large enough effect, not every such curve was filed as active;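 further: kinase came from lysate of stimulated human HepG2 cells; on the % scale 0 is the no-effect control and ±100 the full control effect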). To be noted: JNK3 lysate, c-Jun phosphorylation; series mostly up to 57.1 µM. The method in brief: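 JNK3 came from HepG2 lysates pre-activated with IL-1beta and TNF-alpha and phosphorylated biotinylated GST-cJun (1-79) at 10 uM ATP, pH 7.6, room temperature. Compounds were titrated. AlphaScreen signal used anti-phospho-cJun (Ser73) antibody.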

In assay [3] the target is 3',5'-cyclic-AMP phosphodiesterase 4B (Homo sapiens) (UniProt Q07343). Put plainly: qHTS Assay for Inhibitors of PDE-IV (AID 607; active means well fitted activation curve with a large enough effect in the main read-out, with a control signal flat, not every such curve was filed as active; further: % of control where 0% means no effect). To be noted: HEK293 ACTOne CNG channel cells, membrane potential fluorescence; series mostly up to 22.9 µM. The method in brief:
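Cell-based read-out of cAMP via a modified cyclic nucleotide-gated channel and membrane potential dye (535/590 nm) in HEK293 cells expressing PDE4 endogenously. Compounds tested up to 22.9 uM final; 100 uM RO 20-1724 reference.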

Assay [4] concerns the target Cytochrome P450 3A4 (Homo sapiens) (UniProt P08684). Nature of the assay: qHTS Assay for Activators of Cytochrome P450 3A4 (AID 885; active means well fitted curve in the direction sought with a large enough effect; an effect the other way counts as inactive or inconclusive; further: nearly all actives have a fitted effect of over 65% in size). To be noted: recombinant CYP3A4, Luciferin-PPXE luminescence, 60 min; series mostly up to 57.1 µM. Put shortly:
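Signal was normalized against complete inhibition by 57 uM ketoconazole. The reaction used 20nM CYP3A4 with 25uM Luciferin-PPXE, 10-min compound preincubation and a 60-min NADPH-supported step at RT.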

Assay [5] in a line: VSVG counterscreen qHTS to identify inhibitors of SARS-CoV-2 cell entry (AID 1645847). Further: potency means the concentration at half of the fitted maximal effect; nearly all actives have a fitted effect of over 65% in size. To be noted: VSV-G pseudotyped particle entry, luciferase; series mostly up to 57.2 µM. Put shortly: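 Luminescence from a luciferase reporter, normalised to bald particle and VSV-G pseudotyped particle wells, is the read-out. Cells are HEK293 expressing human ACE2, exposed to compound 1 h before a 48 h particle infection at 37 °C.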

Assay [6] can be described thus: Primary qHTS for Huh7 cytotoxicity: counterscreen for inhibitors of MERS-S pseudotyped particle cell entry (AID 1479147). The note with it: cell viability read-out; series mostly up to 57.1 µM.
Assay [7] can be described thus: Primary qHTS for Vero E6 cytotoxicity: counterscreen for inhibitors of SARS-S pseudo-typed particle cell entry (AID 1479150). To be noted: cell viability; series mostly up to 57.1 µM.
Assay [8] is described as follows: Primary qHTS for inhibitors of SARS-S pseudo-typed particle cell entry (AID 1479145). Further: nearly all actives have a fitted effect of over 45% in size. Further: potency means the concentration at half of the fitted maximal effect. To be noted: SARS-S pseudotyped particle cell entry, luciferase reporter; series mostly up to 57.1 µM.
Assay [9] in a line: AP1 Signaling Pathway (AID 357; active means well fitted curve in either direction with a large enough effect, not every such curve was filed as active;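 further: ME-180 reporter cells stimulated with EGF at its EC50 level; on the % scale 0 is the no-effect control and ±100 the full control effect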). To be noted: ME-180 AP-1-bla reporter, EGF-induced, beta-lactamase ratio, 5 h; series mostly up to 17.2 µM. Put shortly:
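Modulation of EGF-driven AP-1 transcription was assessed with a beta-lactamase reporter in ME-180 cells. Compound and EC50 EGF were co-incubated 5 hours at 37 °C before 2.5-hour CCF4 loading at room temperature and dual-emission reading.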

Assay [10] can be described thus: NFAT Signaling Pathway (AID 444; active means well fitted curve in either direction with a large enough effect, not every such curve was filed as active;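 further: carbachol stimulus at about its EC50 of 1 µM final; on the % scale 0 is the no-effect control and ±100 the full control effect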). The note with it: Jurkat NFAT-bla M1, carbachol, beta-lactamase ratio, 5 h; at 38 µM (top of the series). Put shortly: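 Jurkat cells carrying an NFAT-driven β-lactamase reporter and co-transfected muscarinic M1 receptor were treated with compound plus carbachol (1 uM final, an EC50 level) for 5 h at 37 °C. CCF4 loading followed for 1 h at RT; 460/530 nm ratio gave %activity.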

Assay [11] in a line: Stat Signaling Pathway (AID 446; active means well fitted curve in either direction with a large enough effect, not every such curve was filed as active;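 further: ME-180 cervical cancer cells given 40 pM IL-6 alongside compound; SIE-controlled beta-lactamase reporter measured as 460/530 nm FRET emission ratio; on the % scale 0 is the no-effect control and ±100 the full control effect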). The note with it: ME-180 SIE beta-lactamase reporter, IL-6 stimulated, 5 h; series mostly up to 17.2 µM. The method in brief:
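Reporter line: ME-180 cervical carcinoma, SIE-beta-lactamase. Treatment: compound with 40 pM IL-6, 5 hrs, 37 C, in low-serum OPTI-MEM with 10 mM HEPES pH 7.3. Detection: 460/530 nm fluorescence.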

Assay [12] addresses Guanine nucleotide-binding protein G(i) subunit alpha-1 (Homo sapiens) (UniProt P63096). Nature of the assay: qHTS Assay for Inhibitors of RGS12 GoLoco Motif Activity (Green Fluorophore) (AID 879; active means well fitted curve in the direction sought with a large enough effect; an effect the other way counts as inactive or inconclusive;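 further: 0% = labeled peptide with Gαi1 and full inhibition = labeled peptide alone without protein; negative values mean loss of peptide binding seen as reduced polarization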). The note with it: Galphai1/FITC-RGS12 GoLoco peptide, fluorescence polarization; series mostly up to 57.1 µM. Put shortly:
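Fluorescence polarization assay: 50 nM Gαi1 with 10 nM FITC-labeled RGS12 GoLoco peptide in 10 mM Tris pH 7.5, 150 mM NaCl, 0.1 mM GDP, 0.05% NP40, 10 min at room temperature with compound.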

The target of assay [13] is Pyruvate kinase (Leishmania mexicana) (UniProt Q27686). Put plainly: qHTS Validation Assay for Inhibitors of Leishmania Mexicana Pyruvate Kinase (AID 945; active means well fitted curve in the direction sought with a large enough effect; an effect the other way counts as inactive or inconclusive;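 further: 0% = DMSO only neutral control wells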). The note with it: purified L. mexicana pyruvate kinase, enzyme activity, E451W mutant enzyme; series mostly up to 57.5 µM. Put shortly: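 qHTS eight-point titrations against 0.2 nM LmPYK (E451W) in imidazole buffer pH 7.2 with 0.5 mM PEP, 0.1 mM ADP; 1 h, room temperature. Readout: PKLight luminescence, normalized to neutral DMSO wells.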

Assay [14] has as its target Alpha-galactosidase (Coffea arabica) (UniProt Q42656). Nature of the assay: Counterscreen for Glucocerebrosidase Inhibitors: qHTS Assay for Coffee Bean alpha-Galactosidase at pH 4.5 (AID 957; active means well fitted curve in the direction sought with a large enough effect; an effect the other way counts as inactive or inconclusive;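 further: plate controls were enzyme alone for no effect and no enzyme for full effect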). The note with it: purified coffee bean alpha-galactosidase, fluorogenic substrate; series mostly up to 76.9 µM. Put shortly:
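AC50 values derive from Hill-equation modeling of concentration-response data, normalized to no-enzyme and full-activity controls. The pH 4.5 citrate assay used 2 nM coffee bean enzyme and 80 uM fluorogenic substrate for 20 min.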

Assay [15] deals with Alpha-galactosidase A (Homo sapiens) (UniProt P06280). Nature of the assay: Counterscreen for Glucocerebrosidase Inhibitors: qHTS Assay for Human alpha-Galactosidase at pH 4.5 (AID 992; active means well fitted curve in the direction sought with a large enough effect; an effect the other way counts as inactive or inconclusive; further: 0% is about no effect). The note with it: purified enzyme, fluorogenic substrate; series mostly up to 76.9 µM. The method in brief:
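Quantitative HTS: compounds tested from 0.7 nM up to 77 uM against 2 nM enzyme with 80 uM 4-MU alpha-D-galactopyranoside. The 20 min room-temperature reaction is stopped with 1M NaOH/1M glycine, pH 10.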

Assay [16] deals with alpha-glucosidase (Oryza sativa, rice) (UniProt Q653V4). Put plainly: Counterscreen for Glucocerebrosidase Inhibitors: qHTS Assay for Rice alpha-Glucosidase at pH 5.0 (AID 997; active means well fitted curve in the direction sought with a large enough effect; an effect the other way counts as inactive or inconclusive;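 further: 0% = full activity with enzyme and -100% = basal without enzyme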). The note with it: rice alpha-glucosidase enzyme activity; series mostly up to 76.9 µM. Put shortly: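 Rice alpha-glucosidase (4 nM final) with 400 uM 4-methylumbelliferyl-alpha-D-glucopyranoside in citrate buffer pH 5.0, 20 min at room temperature, stopped at pH 10; fluorescence 365/440 nm, compounds 0.7 nM–77 uM, AC50 from Hill fits.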

For assay [17], the target named is Alpha-galactosidase (Coffea arabica) (UniProt Q42656). Nature of the assay: Counterscreen for Glucocerebrosidase Inhibitors: qHTS Assay for Coffee Bean alpha-Galactosidase at pH 5.9 (AID 998; active means well fitted curve in the direction sought with a large enough effect; an effect the other way counts as inactive or inconclusive;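 further: plate controls were uninhibited enzyme for no effect and no-enzyme basal signal for full effect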). To be noted: coffee bean alpha-galactosidase enzyme assay; series mostly up to 76.9 µM. The method in brief:
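Green coffee bean enzyme (2 nM final) was incubated with compounds (0.7 nM–77 uM) and 4-methylumbelliferyl alpha-D-galactopyranoside (80 uM) in citrate buffer pH 5.9, 20 min at room temperature. High-pH stop; fluorescence 365/440 nm; AC50 from Hill fits.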

SMILES strings stand for the structures. Records with an inconclusive call do not appear. Active and inactive are the calls of the source. Unless noted, the call rests on the fitted dose curve. A value given as a limit tells only on which side of the number the result lay.

3',5'-cyclic-AMP phosphodiesterase 4B (Homo sapiens), sequence (Q07343 whole entry, looked up): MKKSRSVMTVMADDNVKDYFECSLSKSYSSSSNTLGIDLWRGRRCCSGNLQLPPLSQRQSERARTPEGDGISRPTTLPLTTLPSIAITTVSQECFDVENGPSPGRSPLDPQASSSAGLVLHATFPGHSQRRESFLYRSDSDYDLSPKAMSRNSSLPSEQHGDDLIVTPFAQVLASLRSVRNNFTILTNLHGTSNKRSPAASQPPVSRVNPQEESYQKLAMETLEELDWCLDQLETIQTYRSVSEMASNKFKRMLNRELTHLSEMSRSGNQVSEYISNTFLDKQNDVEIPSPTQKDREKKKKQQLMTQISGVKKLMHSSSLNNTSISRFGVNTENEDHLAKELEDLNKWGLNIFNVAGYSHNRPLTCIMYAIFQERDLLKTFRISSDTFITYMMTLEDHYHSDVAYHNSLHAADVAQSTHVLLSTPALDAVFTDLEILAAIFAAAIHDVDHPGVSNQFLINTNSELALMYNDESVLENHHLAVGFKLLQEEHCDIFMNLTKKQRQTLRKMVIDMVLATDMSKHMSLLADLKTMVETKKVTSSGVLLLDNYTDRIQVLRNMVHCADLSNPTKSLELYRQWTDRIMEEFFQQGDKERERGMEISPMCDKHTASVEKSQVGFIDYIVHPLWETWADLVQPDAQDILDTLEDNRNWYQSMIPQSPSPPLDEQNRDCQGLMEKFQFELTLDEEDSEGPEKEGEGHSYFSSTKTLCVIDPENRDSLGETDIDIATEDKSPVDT
Cytochrome P450 3A4 (Homo sapiens), sequence (P08684 whole entry, looked up): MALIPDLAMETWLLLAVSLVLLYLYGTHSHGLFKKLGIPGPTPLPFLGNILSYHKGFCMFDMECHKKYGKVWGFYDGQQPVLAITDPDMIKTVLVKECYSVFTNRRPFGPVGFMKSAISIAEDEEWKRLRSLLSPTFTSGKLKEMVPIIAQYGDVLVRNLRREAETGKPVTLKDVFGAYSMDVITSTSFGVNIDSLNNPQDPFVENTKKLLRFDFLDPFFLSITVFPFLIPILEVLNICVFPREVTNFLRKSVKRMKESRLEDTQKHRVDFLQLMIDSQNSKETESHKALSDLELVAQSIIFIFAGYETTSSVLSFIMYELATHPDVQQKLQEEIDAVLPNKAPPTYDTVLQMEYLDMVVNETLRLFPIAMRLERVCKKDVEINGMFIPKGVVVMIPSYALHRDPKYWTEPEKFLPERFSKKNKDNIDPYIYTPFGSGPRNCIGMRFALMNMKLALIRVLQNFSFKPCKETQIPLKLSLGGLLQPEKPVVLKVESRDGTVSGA
Glucocorticoid receptor (Homo sapiens), sequence (P04150 whole entry, looked up, the tested form may be a part): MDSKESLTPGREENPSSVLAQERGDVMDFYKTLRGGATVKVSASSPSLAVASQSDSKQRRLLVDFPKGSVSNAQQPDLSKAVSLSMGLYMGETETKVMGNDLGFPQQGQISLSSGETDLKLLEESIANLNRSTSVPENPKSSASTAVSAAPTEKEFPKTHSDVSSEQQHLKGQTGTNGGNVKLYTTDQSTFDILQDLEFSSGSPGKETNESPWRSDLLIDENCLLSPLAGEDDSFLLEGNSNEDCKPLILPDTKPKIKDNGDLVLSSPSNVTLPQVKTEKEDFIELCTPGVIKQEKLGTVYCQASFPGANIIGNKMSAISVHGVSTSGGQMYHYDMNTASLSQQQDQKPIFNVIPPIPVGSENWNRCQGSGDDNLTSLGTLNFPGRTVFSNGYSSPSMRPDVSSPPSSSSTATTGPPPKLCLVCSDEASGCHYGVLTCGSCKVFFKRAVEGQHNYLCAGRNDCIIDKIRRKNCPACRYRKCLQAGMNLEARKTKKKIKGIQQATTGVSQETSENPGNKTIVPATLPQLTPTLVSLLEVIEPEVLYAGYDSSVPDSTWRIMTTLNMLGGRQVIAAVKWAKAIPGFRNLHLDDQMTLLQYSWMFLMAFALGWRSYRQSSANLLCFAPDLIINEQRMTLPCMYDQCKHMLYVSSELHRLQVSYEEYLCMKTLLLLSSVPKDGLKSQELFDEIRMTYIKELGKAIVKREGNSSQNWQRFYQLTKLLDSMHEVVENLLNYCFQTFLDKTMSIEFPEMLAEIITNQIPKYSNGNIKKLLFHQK
Alpha-galactosidase (Coffea arabica), sequence (Q42656 whole entry, looked up): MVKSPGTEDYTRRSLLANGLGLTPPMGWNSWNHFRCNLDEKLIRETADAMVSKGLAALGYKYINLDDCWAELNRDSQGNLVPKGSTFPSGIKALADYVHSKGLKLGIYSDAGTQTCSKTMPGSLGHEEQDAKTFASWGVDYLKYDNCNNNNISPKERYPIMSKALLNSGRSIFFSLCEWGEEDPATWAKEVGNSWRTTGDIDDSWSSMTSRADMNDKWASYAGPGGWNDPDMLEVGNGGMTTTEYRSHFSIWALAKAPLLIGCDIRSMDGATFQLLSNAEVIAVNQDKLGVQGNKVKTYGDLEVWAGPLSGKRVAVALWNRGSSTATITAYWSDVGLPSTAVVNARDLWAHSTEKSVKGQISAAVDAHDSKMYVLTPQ
Alpha-galactosidase A (Homo sapiens), sequence (P06280 whole entry, looked up): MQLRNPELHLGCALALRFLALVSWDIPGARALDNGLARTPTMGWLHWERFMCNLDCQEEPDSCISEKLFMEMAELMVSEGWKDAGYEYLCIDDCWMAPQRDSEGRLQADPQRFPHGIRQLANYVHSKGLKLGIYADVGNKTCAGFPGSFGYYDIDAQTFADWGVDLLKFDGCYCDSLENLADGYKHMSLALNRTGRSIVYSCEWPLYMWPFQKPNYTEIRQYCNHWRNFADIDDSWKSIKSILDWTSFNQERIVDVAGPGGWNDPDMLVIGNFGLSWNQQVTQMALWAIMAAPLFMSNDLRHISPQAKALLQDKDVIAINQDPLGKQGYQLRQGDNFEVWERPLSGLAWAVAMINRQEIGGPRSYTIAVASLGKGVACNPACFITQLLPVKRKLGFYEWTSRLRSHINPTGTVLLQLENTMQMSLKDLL
Guanine nucleotide-binding protein G(i) subunit alpha-1 (Homo sapiens), sequence (P63096 whole entry, looked up): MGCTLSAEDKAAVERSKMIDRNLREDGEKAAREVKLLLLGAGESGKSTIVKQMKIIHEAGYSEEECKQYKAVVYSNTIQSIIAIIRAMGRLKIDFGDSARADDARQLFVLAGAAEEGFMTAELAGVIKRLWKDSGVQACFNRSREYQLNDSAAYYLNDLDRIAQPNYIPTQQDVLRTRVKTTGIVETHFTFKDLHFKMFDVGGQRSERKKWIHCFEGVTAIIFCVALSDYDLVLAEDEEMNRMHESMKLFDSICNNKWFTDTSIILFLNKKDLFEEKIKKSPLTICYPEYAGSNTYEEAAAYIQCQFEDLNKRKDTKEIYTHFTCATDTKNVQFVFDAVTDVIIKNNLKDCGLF
Pyruvate kinase (Leishmania mexicana), sequence (Q27686 2-499 E452W): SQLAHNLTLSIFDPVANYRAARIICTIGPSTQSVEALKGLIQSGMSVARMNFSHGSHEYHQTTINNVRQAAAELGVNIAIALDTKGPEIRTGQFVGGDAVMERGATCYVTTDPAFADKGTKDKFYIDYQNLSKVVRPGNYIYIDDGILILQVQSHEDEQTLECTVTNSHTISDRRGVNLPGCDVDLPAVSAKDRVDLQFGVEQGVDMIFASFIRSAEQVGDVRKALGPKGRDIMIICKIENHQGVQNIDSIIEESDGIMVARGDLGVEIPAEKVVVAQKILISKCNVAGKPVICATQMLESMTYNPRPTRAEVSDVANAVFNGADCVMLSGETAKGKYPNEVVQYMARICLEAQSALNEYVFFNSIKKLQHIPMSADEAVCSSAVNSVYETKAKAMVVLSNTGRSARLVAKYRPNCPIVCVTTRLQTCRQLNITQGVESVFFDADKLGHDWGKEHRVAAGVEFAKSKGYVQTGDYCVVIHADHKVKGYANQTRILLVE

`CN(C)[C@@H]1C(=O)C(C(N)=O)=C(O)[C@]2(O)C(=O)C3=C(O)c4c(O)cccc4[C@@](C)(O)[C@@H]3C[C@@H]12`: the Potency in assay [1] was > 46 µM (inactive). Besides, the compound was called inactive in [2]. Moreover, the Potency entry in assay [3] is “inactive”.
Take `CCC1/C=C/C=CCC(C)C(O)[C@@](C)(O)C(=O)C(C)C(O)C(C)C(=O)C(C)C(O)C(C)C=CC(=O)O[C@H]2C(C)C(CC1)O[C@]1(CCC(C)C(CC(C)O)O1)C2C` (some centres not stated): the Potency entry in [4] is “inactive”.
Regarding `CC(C)[C@]12O[C@H]1[C@@H]1O[C@@]13[C@@]1(C)CCC4=C(COC4=O)[C@@H]1C[C@@H]1O[C@@]13C2=O`, in assay [5], the Potency is 0.341 µM (active).
For `CC(C)(O)/C=C\C(=O)[C@](C)(O)[C@H]1[C@H](O)C[C@]2(C)[C@@H]3CC=C4[C@@H](C=C(O)C(=O)C4(C)C)[C@]3(C)C(=O)C[C@@]12C`, the activity change, negative = inhibition in [2] was 2.97% [at 11.4 µM] (inactive). The Potency result in assay [3] was “inactive”. Further, the activity change, positive = activation in assay [4] was -93.2% [at 11.4 µM] (inactive).
For the compound `C/C=C(\C)C(=O)N[C@@H](c1ccccc1)[C@@H](O)C(=O)O[C@H]1C[C@@]2(O)[C@@H](OC(=O)c3ccccc3)[C@@H]3[C@]4(OC(C)=O)CO[C@@H]4C[C@H](O)[C@@]3(C)C(=O)[C@H](OC(C)=O)C(=C1C)C2(C)C`, the Potency in assay [5] is 0.108 µM (active).
For the compound `CO[C@H]1CCC(O[C@H]2C[C@H]([C@]3(C)CC[C@]4(C[C@H](O)[C@@H](C)[C@@H]([C@@H](C)/C=C(\C)C(=O)[C@H](C)C[C@H](C)C(=O)O)O4)O3)O[C@]3(O[C@@H]([C@H]4O[C@@](O)(CO)[C@H](C)C[C@@H]4C)C[C@@H]3C)[C@@H]2C)O[C@@H]1C` (some centres not stated), the Potency in assay [5] is 0.607 µM (active).
On to `C=C(C)[C@@H]1CCC(C)=C[C@H]1c1c(O)cc(CCCCC)cc1O`, for which the Potency entry in [6] and in [7] was “inactive” in each case. Moreover, in [5], the Potency is 24.1 µM (active).
`Cc1c(N)nc([C@H](CC(N)=O)NC[C@@H](N)C(N)=O)nc1C(=O)N[C@H](C(=O)N[C@@H](C)[C@H](O)[C@@H](C)C(=O)N[C@@H](C(=O)NCCc1nc(-c2nc(C(=O)NCCC[S+](C)C)cs2)cs1)[C@@H](C)O)C(O[C@H]1O[C@H](CO)[C@H](O)[C@@H](O)[C@H]1O[C@H]1O[C@H](CO)[C@@H](O)[C@H](OC(N)=O)[C@@H]1O)c1cnc[nH]1` (some centres not stated): the Potency is 14.1 µM (active) in assay [8] and 0.0341 µM (active) in [5]. The Potency entry in [6] and in assay [7] was “inactive” each time.
`CC[C@@]1(O)C(=O)OCc2c1cc1n(c2=O)Cc2c-1nc1cc(F)c(C)c3c1c2[C@@H](N)CC3`: the Potency result in [8] and in [6] was “inactive” throughout.
Take `COc1cc(C=C(C#N)C#N)cc(O)c1O`: the outcome in assay [9], in assay [11], in [2], in assay [12], in assay [14] and in assay [15] was inactive. Further, the result in assay [16] and in assay [17] was inactive. Further, in assay [10], the activity change, negative = inhibition was -29.4% (inactive). Besides, the Potency in assay [1] is > 46 µM (inactive). The Potency result in assay [3], in assay [4] and in assay [13] was “inactive” each time.

The values above are taken from PubChem BioAssay (NCATS).
